Shown are actives, neighbours in structure and some others; about 20% of the full set was active somewhere.
Pf growth 96h: Primary qHTS for delayed death inhibitors of the malarial parasite plastid, 96 hour incubation. P. falciparum luciferase reporter growth, 96 h. Potency, µM (top dose mostly 28.7 µM), hits mostly inhibitors. actives 6.9% (n = 320,000)
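Two-generation exposure (96 h) targets delayed-death phenotype. Reporter parasites carrying integrated firefly luciferase, in red cells at 2% hematocrit and 0.05% parasitemia final, kept at 37 C, 5% CO2; luminescence loss indicates inhibition.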
Cycloheximide cs: Cycloheximide Counterscreen for Small Molecule Inhibitors of Shiga Toxin; cell reporter, cycloheximide protein synthesis inhibition counterscreen; max response, %; actives 12% (n = 300,000); in the data active = max response mostly above about 13%, no sharp cut-off; inactive = mostly below about 14%; note: read at 38.3 µM for the half of the compounds with a filed dose
Pf growth 48h: Primary qHTS for delayed death inhibitors of the malarial parasite plastid, 48 hour incubation | actives 5.9% (n = 310,000) | P. falciparum luciferase growth in erythrocytes, 48 h | Potency, µM (series often up to 28.7 µM), usual class: inhibitors
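In quantitative HTS format, infected erythrocytes bearing luciferase-reporter parasites were treated for a single generation at 37 C. Luminescence after adding detection reagent served as the growth measure.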
HCMV inh: qHTS Assay for inhibitors of the human cytomegalovirus (HCMV); AID 1259415, 2018; activity change, negative = inhibition, % at 57.5 µM; HFF cells, HCMV-luciferase reporter, 72 h; hits give low values; actives 4.5% (n = 410,000); in the data active = activity change below about -60%; inconclusive = no clear call, values can overlap the other calls; inactive = above about -39%
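Steps: HFFs plated, 16 h 37C; compounds added; HCMV-luciferase added to MOI 1 PFU/cell; 72 h 37C; OneGlo reagent, 5 min room temperature; luminescence read, normalized to controls.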
Shiga inhibitor: A qHTS for Small Molecule Inhibitors of Shiga Toxin. AID 2315, 2010. actives 9.2% (n = 290,000). inhibition, % at 38.7 µM. Vero cells, Shiga toxin protein synthesis inhibition reporter; in the data active = inhibition mostly above about 28%, no sharp cut-off; inactive = mostly below about 43%
Numbers stand for hits; 0 = inactive; ? = inconclusive; - = not tested or not shown. Unless noted, calls come from the whole dose curve; as a rule, active = well fitted inhibition curve with a large enough effect; inconclusive = small, poorly fitted or top-dose-only effect, or another doubt; inactive = no such curve, though single readings can be large or run the other way.

SMILES	Pf growth 96h	Cycloheximide cs	Pf growth 48h	HCMV inh	Shiga inhibitor
N#Cc1c(N)sc(=S)c2c1CCN(Cc1ccccc1)C2	0	0	10µM	-	0
COc1ccc(/C=N/OCc2ccc(Br)cc2)c(OC)c1	0	30	0	0	31
COc1ccc(-c2cc(C(=O)Oc3ccccc3)c3cc(C)ccc3n2)cc1	-	-	-	0	-
Cc1cc(C)cc(NC(=O)CN2C(=O)CSc3ccc(S(=O)(=O)N4CCCC4)cc32)c1	-	-	-	0	-
Cc1ccc(NC(=O)c2cc(S(=O)(=O)NCCC3=CCCCC3)ccc2F)cc1	?	0	?	-84	0
CC1(c2ccc(Cl)cc2Cl)NC(=O)N(CC(=O)NCCC2=CCCCC2)C1=O (centres undefined)	-	-	-	0	-
COC(=O)CNC(=O)/C=C/c1cc(Br)ccc1OC	?	0	0	0	0
Cc1ccc(C)c(NC(=O)c2ccc3c(c2)CCCN3S(C)(=O)=O)c1	-	-	-	0	-
O=c1c(-c2cc(-c3ccccc3)nc3c2COc2ccccc2-3)coc2ccc(Cl)cc12	-	-	-	0	-
O=C(O)C(Cc1ccccc1)N1CCS(=O)(=O)CC1 (centres undefined)	0	0	0	?	0
CCOC(=O)c1cc(-c2ccco2)nn1-c1ccc(C)cc1	0	0	0	0	0
COc1ccc(S(=O)(=O)N2CCC(C(=O)NC(c3nc4ccccc4[nH]3)C(C)C)CC2)cc1 (centres undefined)	?	-	10.4µM	0	-
Cc1ccc(SCc2cc(=O)n3ccsc3n2)c(C)c1	0	21	0	-	0
CCCOc1ccc(C(=O)Nc2ccc(S(=O)(=O)N3C[C@@H]4C[C@@H](C3)c3cccc(=O)n3C4)cc2)cc1	4.7µM	-	2.1µM	0	-
O=C(Cn1cc(C(=O)c2ccco2)c2ccccc21)NC1CCCCC1	0	0	0	0	0
O=C(N/N=C/c1ccc(OC(F)F)cc1)c1ccc(CSc2nc3ccccc3[nH]2)cc1	13µM	0	0	0	0
COc1ccc(Cl)cc1NC(=O)C/C(C)=N/NC(=O)c1ccc(O)cc1	?	31	0	0	68
COc1ccnc(Nc2ccc(C)c(C)c2)c1C#N	0	0	0	0	0
COc1ccc(-c2cn[nH]c2-c2ccc(OCc3ccccc3F)cc2O)cc1OC	?	0	?	-61	0
